We go through 13 molecules from PubChem BioAssay (NCI).

Molecules are shown by their SMILES. About 83,000 compounds went through this panel and 20% of them were active in at least one assay; those are over-represented in the sample as a whole.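 Interpretation: 100, growth as untreated; towards 0, rising growth inhibition; 0, no net growth; 0 to -100, cell death. Compounds scoring below 10 were considered active.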 A number with no mark means an inactive call. The source made the active and inactive calls.

What all share (assay): NCI-60 one-dose screen, 48 h (100 = growth as untreated, 0 = no growth, -100 = all killed)
Common to all, as to details: 10 µM

The subject of experiment [1] is DU-145 prostate.
Experiment [2] has as its system K-562 leukemia.
Experiment [3] relates to MALME-3M melanoma.
In experiment [4] the test system is MDA-MB-231 breast.
In experiment [5] the test system is RXF 393 renal.
The test system of experiment [6] is SF-268 CNS.
Experiment [7] concerns SF-295 CNS.
Experiment [8] concerns SF-539 CNS.
Experiment [9] has as its system UACC-257 melanoma.
The subject of experiment [10] is M14 melanoma.

In the case of `COc1cccc2nc(Nc3ccc(F)c(NC(=O)c4ccc(CN5CCN(C)CC5)c(C(F)(F)F)c4)c3)ccc12`, the growth is 6.64% (active) in [1]; -70.8% (active) in experiment [2]; -91.3% (active) in experiment [3]; -37.8% (active) in [4]; -27.1% (active) in [5]; 22.2% in [6]. For the same molecule, the growth is -84% (active) in [7], -93.6% (active) in [8], -66.5% (active) in experiment [9] and -12% (active) in [10].

Consider `CN1C(=O)/C(=C/c2ccc3ncsc3c2)NC1=NC12CC3CC(CC(O)(C3)C1)C2`, for which the growth was 12.2% in [1]; 11.9% in [2]; -15% (active) in experiment [3]; 0.441% (active) in experiment [4]; -22.7% (active) in [5]; 24.5% in experiment [6]. The growth in experiment [7] was 14.1%; in experiment [8], -32.1% (active); in experiment [9], -17% (active); in [10], 36.9%.

Regarding `O=C(c1ccc(Cl)cc1)C1[C@H](c2ccc(Br)cc2)[C@@H](c2ccccc2)NC12C(=O)Nc1ccc(Br)cc12` (stereo not given in full), the growth in experiment [1] was -43.2% (active); in experiment [2], -37.6% (active); in experiment [3], -95.5% (active); in experiment [4] it was -96.1% (active); in experiment [5] it was -94.8% (active); in [6], -28.6% (active). The growth was -97.2% (active) in [7], -88.8% (active) in experiment [8], -71.3% (active) in experiment [9] and 3.03% (active) in [10].

Take `O=C(N/N=C/c1ccc(-c2cccc([N+](=O)[O-])c2)o1)c1[nH]c2ccc(Br)cc2c1-c1ccccc1`: the growth in [1] is 6.18% (active); in [2], 4.74% (active); in experiment [3], 39%; in experiment [4] it was 6.8% (active); in experiment [5], 26.4%; in experiment [6], 36%. Besides, the growth in [7] is -15.3% (active); in experiment [8], -49.8% (active); in experiment [9] it was 41.9%; in experiment [10], 10.4%.

Regarding `O=C(Nc1cc(Cl)cc(Cl)c1)Nc1cc(Cl)cc(Cl)c1`, the growth is 15.2% in [1]; -25.5% (active) in experiment [2]; -40.5% (active) in experiment [3]; -65.6% (active) in [4]; -15.1% (active) in [5]; 9.6% (active) in experiment [6]. The growth is -47.9% (active) in experiment [7], -46.2% (active) in experiment [8], -29.7% (active) in experiment [9] and -77.9% (active) in experiment [10].

Consider `O=C1NC(=NC23CC4CC(CC(C4)C2)C3)N/C1=C\c1ccc2ncsc2c1`, for which the growth in experiment [1] is 6.29% (active); in [2], 10.5%; in experiment [3], 2.66% (active); in [4] it was -8.83% (active); in [5] it was -63.6% (active); in experiment [6], -11.5% (active). Besides, the growth in experiment [7] is 13%; in [8], -23.9% (active); in experiment [9], 26.7%; in [10], 42%.

As to `O=C(CN1CCN(c2ncnc3c2cnn3-c2ccccc2)CC1)Nc1nncs1`, the growth was -96.1% (active) in experiment [1]; 10.6% in experiment [2]; -67.3% (active) in experiment [3]; 29.7% in experiment [4]; -71.3% (active) in experiment [5]; -34.4% (active) in experiment [6]. Besides, the growth in experiment [7] is -31.4% (active); in experiment [8], -88.2% (active); in [9] it was 54.3%; in [10] it was 4.82% (active).

As for `N#Cc1c(NC(=O)c2ccc(C(F)(F)F)cc2C(F)(F)F)sc2c1CCC(=O)C2`, the growth in experiment [1] was 23.9%; in experiment [2], 2.16% (active); in [3] it was -86.8% (active); in experiment [4] it was -74.4% (active); in experiment [5] it was -59% (active); in experiment [6] it was 27.1%. Further, the growth in experiment [7] was -21.7% (active); in experiment [8] it was -80.2% (active); in experiment [9], -64.8% (active); in experiment [10], -50.3% (active).

Take `CN(C(=O)c1ccc(C(F)(F)F)cc1C(F)(F)F)c1sc2c(c1C#N)CCC(=O)C2`: the growth is 103% in experiment [1]; 6.49% (active) in [2]; 99% in experiment [3]; 71.1% in experiment [4]; 7.86% (active) in [5]; 85% in experiment [6]. Further, the growth in experiment [7] was 65.1%; in [8], -37.6% (active); in [9], 99%; in experiment [10] it was 73.9%.

Turning to `O=C(c1ccc(O)cc1)C1[C@H](c2ccccc2Br)[C@@H](c2ccccc2)NC12C(=O)Nc1ccc(Br)cc12` (stereo not given in full), the growth is 70.2% in experiment [1]; 29.9% in experiment [2]; 78.7% in experiment [3]; 46.3% in [4]; 55.3% in experiment [5]; 40% in experiment [6]. The growth was 26.6% in experiment [7], 49.1% in experiment [8], 65.4% in experiment [9] and 54.6% in experiment [10].

For the molecule `COc1ccc([C@H]2C(C(=O)c3ccc(Cl)cc3)C3(N[C@@H]2c2ccccc2)C(=O)Nc2ccc(Br)cc23)cc1` (stereo not given in full), the growth in experiment [1] was 17%; in experiment [2], 5.88% (active); in experiment [3], -7.99% (active); in [4], -58.3% (active); in [5] it was -72.9% (active); in experiment [6], 18.9%. Also, the growth was -60.2% (active) in experiment [7], -21.5% (active) in experiment [8], 17% in [9] and 16.1% in experiment [10].

For the molecule `COc1cccc(/C=N/NC(=O)c2ccc3nc(-c4ccc(Cl)cc4)[nH]c3c2)c1O`, the growth in experiment [1] was -96.1% (active); in [2] it was -37.2% (active); in experiment [3], -96.3% (active); in experiment [4] it was -72.8% (active); in experiment [5], -96.5% (active); in experiment [6], -79% (active). Moreover, the growth in experiment [7] was -91.3% (active); in experiment [8], -99% (active); in experiment [9] it was -83.8% (active); in experiment [10], -79.5% (active).

For `O=C(c1ccc(Cl)cc1)C1[C@H](c2ccccc2Br)[C@@H](c2ccccc2)NC12C(=O)Nc1ccccc12` (stereo not given in full), the growth was 17.6% in [1]; 3.71% (active) in experiment [2]; 39.6% in experiment [3]; 8.15% (active) in experiment [4]; -12.6% (active) in experiment [5]; 27.9% in [6]. For the same molecule, the growth in experiment [7] is 12.9%; in [8], 13.5%; in experiment [9], 33.8%; in experiment [10], 17.1%.
